PubChem BioAssay AID2314 (National Center for Advancing Translational Sciences (NCATS), 2010)
Hit rate of the full screen: of about 300,000 compounds, about 37,000 (12%) were called active. No stated cut-off is given here; in the data, active means max response mostly above about 13% (no sharp cut-off); inactive means mostly below about 14%. What follows is part of a selection rich in actives, with near analogues and random picks from the rest.

Assay: Cycloheximide Counterscreen for Small Molecule Inhibitors of Shiga Toxin; further: read at 38.3 µM for the half of the compounds with a filed dose; 0% is about no effect
Details: cell reporter, cycloheximide protein synthesis inhibition counterscreen; active compounds read high

| SMILES | max response |
| --- | --- |
| CC(=O)C1=C(O)C(=O)N(c2cccnc2)C1c1ccc([N+](=O)[O-])cc1 (configuration not stated) | -2.81% (inactive) |
| O=C1Nc2ccccc2/C1=C/c1ccnc2ccccc12 | -4.29% (inactive) |
| C/C(=N\NS(=O)(=O)c1ccc(Br)cc1)c1cccs1 | -1.14% (inactive) |
| O=C(c1cc(-c2ccc(F)cc2)on1)N1CCN(c2ccc(F)cc2)CC1 | -2.49% (inactive) |
| Cc1ccc(Nc2nc(N)nc(CSc3nnc(C)s3)n2)cc1 | 34.9% (active) |
| CN(C)c1ccc(/C=C/C(=O)c2ccc(O)cc2)cc1[N+](=O)[O-] | 61.3% (active) |
| O=C(NC(=S)Nc1cccc(-c2ccc(CO)o2)c1)c1cccs1 | 12.5% (inactive) |
| CCCOc1ccc(Cc2c(Cl)nc(SC)nc2NC)cc1 | -0.737% (inactive) |
| Cc1cccc(OCCC(=O)Nc2ccccc2C(N)=O)c1 | 12.6% (inactive) |
| Cc1cccc(NS(=O)(=O)c2ccc([N+](=O)[O-])cc2)n1 | -1.49% (inactive) |
| Cc1cc(-c2nnc(CCC(=O)NC(c3ccccc3)c3ccccc3)o2)no1 | 25.2% (active) |
| C/C(=N\NC(=O)c1cccnc1)c1ccc(-c2ccccc2)cc1 | 12.6% (active) |
| Cc1cccn2c(=O)c3cc(C(=O)NC4CCCCC4)sc3nc12 | 7.47% (inactive) |
| Cc1c(Cl)cccc1NC(=O)[C@@]1(CC(=O)O)CC(/C=C/c2ccccc2)=NO1 | 9.29% (inactive) |
| COCc1nnc(NC(=O)c2ccc3c(c2)OCO3)s1 | 45.3% (active) |
| O=c1[nH]c(=S)[nH]c2[nH]c(=S)[nH]c12 | -3.22% (inactive) |
| Cc1cccc(-n2cc(CN3CCN(C(=O)c4ncn[nH]4)CC3)c(-c3cccc(F)c3)n2)c1 | 20.6% (active) |
| O=C(NC1CCCC1)C(c1ccco1)N(C(=O)c1csnn1)c1ccccc1 (configuration not stated) | -5.09% (inactive) |
| COc1ccc(CCNc2nc(-c3cccc(NC(C)=O)c3)cs2)cc1OC | 10.5% (inactive) |
| COc1ccc(N(CC(=O)N2CCOCC2)S(=O)(=O)c2ccccc2)cc1Cl | -0.709% (inactive) |
| CCOC(=O)c1c(NC(=O)C2CC=CCC2C(=O)O)sc(C)c1CC (configuration not stated) | -3.33% (inactive) |

| SMILES | max response |
| --- | --- |
| CC(=O)NCCC(=O)Nc1nc(-c2ccc3c(c2)OCCO3)cs1 | 36.2% (active) |
| S=C(Nc1ccc(Br)cc1)NC1CCN(Cc2ccccc2)CC1 | -1.87% (inactive) |
| CCOC(=O)C(Cc1ccc(N)cc1)N1C(=O)c2ccccc2C1=O (configuration not stated) | 15% (inactive) |
| O=C(CSc1ccccc1)Nc1ccc(C(=O)Nc2cccc(O)c2)cc1 | 32.4% (active) |
| COc1ccc(C(=O)Nc2cc(C)c(NC(=O)c3ccccc3OC)cn2)cc1 | 9.29% (inactive) |
| CC(=O)N1Cc2ccccc2CC1C(=O)O (configuration not stated) | -1.38% (inactive) |
| CC(=O)c1ccc(N2CCN(C(=O)CCNC(=O)Cn3ccc4ccccc4c3=O)CC2)cc1 | -4.48% (inactive) |
| Cc1c(NC(=O)c2coc(=O)c(Br)c2)c(=O)n(-c2ccccc2)n1C | 10.1% (inactive) |
| Cc1ccccc1C(OCCN(C)C)C1CCCCC1 (configuration not stated) | -3.58% (inactive) |
| COc1cc(N2CCCC2)c(OC)cc1/C=C(/C#N)c1cccc(Br)c1 | -3.93% (inactive) |
| Nc1nc(SCC(=O)Nc2ccc(Cl)cc2C(F)(F)F)n[nH]1 | -3.77% (inactive) |
| CCOC(=O)c1ccccc1CN1C(=O)c2ccccc2S1(=O)=O | 0.941% (inactive) |
| Cc1cc2c(c(=O)n1C)C(C(C)C)C(C#N)=C(N)O2 (configuration not stated) | -2.6% (inactive) |
| C/C(CCC(=O)OC[C@H]1O[C@H](C#Cc2ccccc2)C=C[C@@H]1Oc1ccc(C)cc1)=N\OC[C@@H](O)[C@H]1O[C@@H]2OC(C)(C)O[C@@H]2[C@H]1O | 1.29% (inactive) |
| C=CCN1C(=O)C2(OCCCO2)c2cccc(Cl)c21 | 1.84% (inactive) |
| O=C(COC(=O)c1ccc(S(=O)(=O)Nc2ccccc2)cc1)NCC1CCCO1 (configuration not stated) | -1.31% (inactive) |
| CC1=Nn2c(nnc2-c2ccccc2)SC1 | 1.95% (inactive) |
| COc1ccc(N2C(=O)CC(Sc3n[nH]c(-c4ccc(C)cc4)n3)C2=O)cc1 (configuration not stated) | -1.55% (inactive) |
| COc1ccccc1NC1=NC(c2ccc(Cl)cc2)N=C(N)N1 (configuration not stated) | 2.63% (inactive) |
| O=C(Nc1ccc2oc(-c3ccccc3F)nc2c1)c1ccco1 | 47.3% (active) |
| NC(=O)COc1ccc(NC(=O)c2ccccc2-c2ccccc2)cc1 | -2.28% (inactive) |

| SMILES | max response |
| --- | --- |
| COc1ccccc1N1CCN(C(=O)CSc2nnc(-c3ccoc3C)o2)CC1 | -1.64% (inactive) |
| CC1CCN(CC(=O)c2c[nH]c3ccccc23)CC1 | 22.4% (inactive) |
| COc1cccc(CNC(=O)CCC2CCCN(C(=O)c3ccoc3C)C2)c1 (configuration not stated) | 5.76% (inactive) |
| CCC(C)[C@H]1COCCS(=O)(=O)N1Cc1ccc(C)cc1 (some centres not stated) | 1.06% (inactive) |
| CCOc1ccc(NC(=O)C(C)N2C(=O)c3ccccc3C2=O)cc1 (configuration not stated) | -2.64% (inactive) |
| CC(C)(C)n1nnnc1C(c1ccccc1F)N1CCN(C(=O)c2ccco2)CC1 (configuration not stated) | -1.72% (inactive) |
| COc1ccc(N(CC(=O)Nc2cc(OC)cc(OC)c2)S(=O)(=O)c2c(C)n[nH]c2C)cc1 | -1.21% (inactive) |
| CC(C)(C)n1nc2c(c1NC(=O)c1cc3ccccc3o1)CSC2 | 9.15% (inactive) |
| O=C(c1c(Cl)cccc1Cl)N1CCN(c2cccc3[nH]ccc23)CC1 | -4.42% (inactive) |
| Cc1cc(C(=O)NCCc2ccc(Cl)cc2)c(C)o1 | 49.4% (active) |
| CCOc1ccc(C(=O)NCCCN2CCCC2=O)cc1 | 16.9% (active) |
| CCOC(=O)Cc1ncccc1C(=O)Nc1ccc(OC)cc1 | -1.69% (inactive) |
| S=c1[nH]nc(-c2cc(-c3ccccc3)n[nH]2)n1/N=C/c1c2ccccc2cc2ccccc12 | -3.32% (inactive) |
| Cc1cccc(NC(=O)c2cccnc2Cl)n1 | 24.1% (active) |
| COc1cccc(C(=O)Nc2nc3ccc(S(C)(=O)=O)cc3s2)c1 | 33.2% (active) |
| CC(C)(C)c1cc(NC(=O)NN2CCOCC2)nn1-c1c(Cl)cc(Cl)cc1Cl | 6.4% (inactive) |
| CCn1c(=N)n(CC(=O)c2cccc(OC)c2)c2ccccc21 | 35.3% (active) |
| CN(C(=O)CSc1nnc(-c2c[nH]c3ccccc23)o1)C1CCS(=O)(=O)C1 (configuration not stated) | 1.22% (inactive) |
| O=C1[C@@H]2C(c3cccnc3)=NO[C@@H]2C(=O)N1c1ccc(Cl)cc1Cl | -1.88% (inactive) |
| COC(=O)c1ccc(CN2CCCC(C(=O)Nc3cccc(-n4cnnn4)c3)C2)cc1 (configuration not stated) | -1.47% (inactive) |
